# PubChem BioAssay (NCATS)
# “And” between values parts separate entries of the source, which are not always exact repeats. Equal values may be shown once. Results filed as inconclusive are left out. A number with no mark means an inactive call. The source made the active and inactive calls. The call rests on the fitted dose curve; in most records, active means well fitted inhibition curve with a large enough effect; inconclusive means small, poorly fitted or top-dose-only effect; inactive means flat fitted curve, though single readings scatter.
# Test system: CRL-7250
# Test: Cytotoxic Profiling of Annotated Libraries Using Quantitative High-Throughput Screening (AID 1296008); further: nearly all actives have a fitted effect of over 60% in size
# Conditions: Five cell lines viability, CellTiter-Glo ATP luminescence, 48-72 h; max response: hits give low values
# Outline: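 Cytotoxicity was measured as CellTiter-Glo ATP luminescence, read after 10 min at room temperature. Compound treatment of the cells lasted 48 or 72 hr at 37 degrees Celsius in a qHTS format.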
# On the % scale 0 is the no-effect control and ±100 the full control effect; potency means the concentration at half of the fitted maximal effect.
Compound,Potency,max response [%],outcome
C=CC(=O)Nc1cccc(Nc2nc(Nc3ccc(OCCOC)cc3)ncc2F)c1,5.17 µM (active),–,–
C=C1C(=O)O[C@H]2C3=C(C)CCC[C@]3(C)C(=O)C[C@@H]12,18.4 µM (active),–,–
C#CC(=O)N(c1ccc(OC)cc1OC)C(C(=O)NCC(=O)OCC)c1cccs1 (stereo not given),0.206 µM (active),–,–
Cn1nc(-c2ccc(C(F)(F)F)cc2)nc2c(=O)n(C)c(=O)nc1-2,14.6 µM (active),–,–
COC1CC(O[C@H]2CC[C@]3(C)C4CC[C@]5(C)C(C6=CC(=O)OC6)=CCC56OC46CC[C@@H]3C2)OC(C)C1O[C@@H]1O[C@H](CO[C@@H]2O[C@H](CO)[C@@H](O)[C@H](O)[C@H]2O)[C@@H](O)[C@H](O)[C@H]1O (stereo not given in full),1.55 µM (active),–,–
COC(=O)C1=COC(O[C@@H]2O[C@H](CO[C@@H]3O[C@H](COC(=O)/C=C\c4ccc(O)cc4)[C@@H](O)[C@H](O)[C@H]3O)[C@@H](O)[C@H](O)[C@H]2O)C2C(CO)=CCC12 (stereo not given in full),–,-64.3,–
C[C@H](Nc1ncnc2nc[nH]c12)c1cc2cccc(Cl)c2c(=O)n1-c1ccccc1,–,-26.4,–
O=S(=O)(Nc1cc(Cl)c(Oc2cnc3ccccc3c2)c(Cl)c1)c1ccc(Cl)cc1Cl,–,–,inactive
C=C1/C(=C/C=C2\CCC[C@]3(C)[C@@H]([C@H](C)/C=C/[C@H](O)C4CC4)CC[C@@H]23)C[C@@H](O)C[C@@H]1O,–,-7.4,–
C[C@@H]1CN(CC(=O)N2CC(C)(C)c3ncc(Cc4ccc(F)cc4)cc32)[C@@H](CN2CCOC[C@H]2C)CN1,–,-4.83,–
CCCCCc1ccc(/C=C/C(=O)Nc2cc(Cl)ccc2C(=O)O)cc1,–,-6.38,–
Cc1nc(C#Cc2ccnc(Cl)c2)c(C)n1-c1ccc(F)cc1,18.4 µM (active),–,–
O=C(Nc1cccnn1)N1CCN(c2nccc(-c3ccc(F)c(F)c3)n2)CC1,–,-5.59,–
O=C1NC(=O)C(c2cnc3ccccn23)=C1c1cn2c3c(cc(F)cc13)CN(C(=O)N1CCCCC1)CC2,46.1 nM (active) and 33.1 nM (active),–,–
Cc1cc2c(F)c(Oc3ncnn4cc(OCC(C)OC(=O)C(C)N)c(C)c34)ccc2[nH]1 (stereo not given),–,-5.94,–
Cc1cc(Nc2nc(-c3ccccc3)nc3ccccc23)n[nH]1,5.17 µM (active),–,–
CCOc1cc(C(C)(C)C)ccc1C1=N[C@@](C)(c2ccc(Cl)cc2)[C@@](C)(c2ccc(Cl)cc2)N1C(=O)N1CCN(CC(=O)N2CCOCC2)CC1,14.8 µM (active),–,–
COC1CC(O[C@H]2CC[C@]3(C)C4CC[C@@]5(C)C(=O)[C@]4(CC[C@@H]3C2)CC[C@@H]5C2=CC(=O)OC2)OC(C)C1OC1OC(COC2OC(CO)C(O)C(O)C2O)C(O)C(O)C1O (stereo not given in full),1.55 µM (active),–,–
COc1cc(C(N)=O)nc(-c2ccccn2)c1O,–,-12.9,–
O=C(NO)c1cnc(N2CCN(S(=O)(=O)c3ccc4ccccc4c3)CC2)nc1,7.96 µM (active),–,–
CC1CCCC[C@H]2C(=O)C=C[C@H](O)[C@@H]2CC(=O)O1 (stereo not given in full),8.2 µM (active),–,–
O=C(Nc1ccc(-c2ccc(Cl)c(Cl)c2)cc1)C1=C(O)c2ccccc2S(=O)(=O)N1,–,–,inactive
Cc1[nH]c(/C=C2\C(=O)Nc3ccc(S(=O)(=O)N(C)c4cccc(Cl)c4)cc32)c(C)c1C(=O)N1CCN(C)CC1,–,–,inactive
C=C1C(=O)O[C@@H]2[C@H]1CC(=O)[C@H](C)[C@@](O)(C(=O)/C=C/C)[C@H]2OC(=O)C(C)CC (stereo not given in full),7.18 µM (active),–,–
Cc1cccc(-c2[nH]ncc2-c2ccnc3ccccc23)n1,–,-17.2,–
Cc1cc2c(cc1N1C(=O)c3cccc4c(CCCO)ccc(c34)C1=O)n(C)c(=O)n2C,–,-31.8,–
Cc1cc(C(=O)Nc2cc(Nc3ccc4c(/C=C/c5ccccn5)n[nH]c4c3)ccc2F)n(C)n1,18.4 µM (active),–,–
CC1CCC/C=C/C(=O)c2c(O)cc(O)cc2CC(=O)O1 (stereo not given),7.31 µM (active),–,–
C=C1CC2OC(=O)C(=C)C2C(OC(=O)/C(C)=C\C)CC2(C)OC1=CC2=O (stereo not given),14.3 µM (active),–,–
CC(C)(O)/C=C/C(=O)[C@](C)(O)[C@H]1[C@H](O)C[C@@]2(C)[C@@H]3CC=C4[C@@H](C[C@H](O[C@@H]5O[C@H](CO)[C@@H](O)[C@H](O)[C@H]5O)C(=O)C4(C)C)[C@]3(C)C(=O)C[C@]12C,–,-1.87,–
